Test results reported in PubChem BioAssay AID720504 (National Center for Advancing Translational Sciences (NCATS), 2013).
About 10,000 (2.8%) of roughly 360,000 compounds were called active. Not shown: some 4% with an inconclusive outcome. The sample as a whole holds a higher share of actives than the screen did. Unmarked numbers belong to inactive results. Calls follow the shape of the dose curve; as a rule, active = well fitted inhibition curve with a large enough effect; inconclusive = small, poorly fitted or top-dose-only effect; inactive = flat fitted curve, though single readings scatter.

Target: Serine/threonine-protein kinase PLK1 (Homo sapiens) (UniProt P53350)
Sequence (P53350 whole entry, looked up, the tested form may be a part): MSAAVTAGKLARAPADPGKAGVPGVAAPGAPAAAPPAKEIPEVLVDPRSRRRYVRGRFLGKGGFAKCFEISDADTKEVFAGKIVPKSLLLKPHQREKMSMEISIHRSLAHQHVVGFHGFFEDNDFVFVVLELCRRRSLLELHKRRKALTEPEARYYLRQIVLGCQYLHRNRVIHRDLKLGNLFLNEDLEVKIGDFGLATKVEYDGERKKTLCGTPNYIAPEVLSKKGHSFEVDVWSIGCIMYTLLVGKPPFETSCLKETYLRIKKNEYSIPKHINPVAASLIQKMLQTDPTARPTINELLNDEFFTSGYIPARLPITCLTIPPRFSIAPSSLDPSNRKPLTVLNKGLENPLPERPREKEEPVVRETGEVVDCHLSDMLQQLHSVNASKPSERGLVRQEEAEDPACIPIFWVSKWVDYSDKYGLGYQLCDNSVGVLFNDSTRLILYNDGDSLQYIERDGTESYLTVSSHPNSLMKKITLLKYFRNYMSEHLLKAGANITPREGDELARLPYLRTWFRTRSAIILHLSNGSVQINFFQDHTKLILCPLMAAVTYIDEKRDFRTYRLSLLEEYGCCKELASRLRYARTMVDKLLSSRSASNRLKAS
Experiment: qHTS for Inhibitors of PLK1-PDB (polo-like kinase 1 - polo-box domain): Primary Screen; also: nearly all actives have a fitted effect of over 65% in size; as to max response, negative = inhibition: series mostly up to about 57 µM
Conditions: Plk1 PBD binding of FITC phosphopeptide, fluorescence polarization
% is scaled to controls: 0 for no effect and ±100 for the full control effect; potency is read from the fitted curve at half-maximal effect.

Row | SMILES | max response, negative = inhibition [%] | Potency
1 | COc1ccc(-c2cc3c(c4c2ccn4C)C2CCC3C2)cn1 (configuration not stated) | -0.384 | 
2 | O=C(CSc1nc2cccc(F)c2c(=O)n1-c1ccccc1)Nc1ccc2c(c1)CCC2 | -2.85 | 
3 | S=c1[nH]nc(Nc2ccccc2)s1 |  | 23.8 µM (active)
4 | CCOC(=O)c1ccccc1NC(=O)c1c(N)n(C)c(=O)[nH]c1=O | -13.3 | 
5 | CCCn1c(=S)[nH]c2ccc(C(F)(F)F)cc21 |  | 10.6 µM (active)
6 | O=C(C[n+]1ccccc1)N/N=C/c1ccc(O)cc1 |  | 26.7 µM (active)
7 | COc1cccc(CNS(=O)(=O)c2ccc3c(c2)CC(C)N3C(=O)C2CCC2)c1 (configuration not stated) | -3.29 | 
8 | CCOC(=O)c1c(NC(=O)C2CC=CCC2C(=O)O)sc(C)c1CC (configuration not stated) |  | 26.7 µM (active)
9 | O=C(NC1CCN(C(=S)Nc2ccc(Cl)cc2)CC1)C1CCCCC1 | -11.1 | 
10 | COCCNC(=O)C1C(=O)Nc2ccccc2C(=O)N1c1ccc2c(c1)OCCO2 (configuration not stated) | -3.12 | 
11 | CCN(CC)CCN(C)C(c1ccnc2ccccc12)c1nnnn1-c1ccc2c(c1)OCCO2 (configuration not stated) | -13.1 | 
12 | O=C(NCc1ccc(F)cc1)c1cc(C2CCCCN2C(=O)C2CCCCC2)on1 (configuration not stated) | 2.6 | 
13 | Cn1c(Nc2ccc(F)cc2)nc2cc(-c3ccsc3)sc2c1=O | -9.36 | 
14 | Cc1cc2cc3n(c2nn1)N=C(Cl)CC3 | -3.02 | 
15 | Cc1ccc(C(=O)N/C(=C\c2ccc(F)cc2)C(=O)NCCN2CCOCC2)cc1 | -16.1 | 
16 | O=C1c2ccccc2-c2ccccc2NC1O (configuration not stated) | -5.82 | 
17 | CC1(C(=O)Nc2ccc3c(c2)OCCO3)CCN1C(=O)Cc1cc(F)ccc1F (configuration not stated) | 2.25 | 
18 | COc1ccnc2c1c(=O)n(Cc1cccc(F)c1)c(=O)n2C | -8.75 | 
19 | O=C(COC(=O)c1ccc(O)cc1)Nc1nccs1 | -1.48 | 
20 | CC(=O)c1c(C)c[nH]c1C |  | 3.36 µM (active)
21 | COc1cc(OC)cc(C2=Cc3ccccc3C(CC(=O)c3ccco3)N2c2ccc(-c3cnc(OC)nc3)cc2)c1 (configuration not stated) | -0.0299 | 
22 | CCOC(=O)C1=CC[C@@H](c2ccncc2)N(S(=O)(=O)c2ccc(C)cc2)C1 | -3.59 | 
23 | Cc1nn(-c2ccccc2)c2c1C(c1ccc(F)cc1)C(C#N)=C(N)O2 (configuration not stated) |  | 23.8 µM (active)
24 | COCOCCn1cc(CN2CCS(=O)(=O)N(Cc3ccc(-c4ccccc4)cc3)C(CC(C)C)C2=O)nn1 (configuration not stated) | -0.127 | 
25 | COc1cc(C)c(S(=O)(=O)N2CCOCC2)c(C)c1C | -14.4 | 
26 | COc1cc(/C=C2\C(=N)N3N=C(CC(=O)N4CCOCC4)SC3=NC2=O)cc(OC)c1OC | -14.2 | 

Row | SMILES | max response, negative = inhibition [%] | Potency
27 | CC1(C(=O)NS(=O)(=O)c2ccccc2)CCN1C(=O)C1CCCCC1 (configuration not stated) | -5.58 | 
28 | COc1ccc(S(=O)(=O)N(C)C)cc1NC(=O)COC(=O)c1n[nH]c2ccccc12 | -0.239 | 
29 | CN(C)CCCOc1ccc(-c2ccc3nccn3c2)cn1 | -0.941 | 
30 | CCCCCC(=O)N1C[C@H](O)[C@@H](n2cc(COC(=O)c3ccccc3)nn2)C[C@@H]1c1ccc(C)cc1 | -4.42 | 
31 | OCC1OC(n2cnc3c(N4CCCC4)ncnc32)C(O)C1O (configuration not stated) | -0.393 | 
32 | CCN(CC)S(=O)(=O)c1ccc(N(C)Cc2cccc(OC)c2OC)nc1 | -1.33 | 
33 | O=S1(=O)CC(N2CCN(CCO)CC2)CN1C1CCCC1 (configuration not stated) | 3.7 | 
34 | CC1=C(C(=O)N(C(C)C)C(C)C)CC(CC(=O)NCCCCc2ccccc2)C(=O)N1CCC1=CCCCC1 (configuration not stated) | 1.49 | 
35 | COC(=O)C[C@@H]1C=C[C@@H](NS(=O)(=O)c2cccc(OC)c2)[C@@H](CO)O1 | -1.82 | 
36 | O=C(CSc1nnc(-c2ccco2)n1-c1ccccc1)NCCc1ccccc1 | -10.6 | 
37 | CC(=O)NC(c1cccc(F)c1)c1nc(-c2cccc(F)c2)cs1 (configuration not stated) | -0.575 | 
38 | Cc1cccc(S(=O)(=O)N(C)C[C@H]2OCc3cnnn3CCCC(=O)N([C@@H](C)CO)C[C@H]2C)c1 | -16.9 | 
39 | CC(=O)N(C1=C(Cl)C(=O)c2ccccc2C1=O)c1ccc(C(=O)O)cc1 |  | 2.99 µM (active)
40 | Cc1nc2ccccc2c(=O)n1CCCn1ccnc1 |  | 21.2 µM (active)
41 | CCOC(=O)c1cnc(SCC(=O)Nc2ccccc2C(=O)OC)nc1N | 0.561 | 
42 | COc1ccc(CNC(=O)COC(=O)C(CCSC)N2C(=O)c3ccccc3C2=O)cc1 (configuration not stated) | -13.1 | 
43 | CCCNC(=O)c1cc(C2CCCCN2C(=O)OC)on1 (configuration not stated) | -6.79 | 
44 | O=C(NCc1cccs1)c1ccc(Br)o1 | -4.89 | 
45 | O=S(=O)(NC1CCCCC1N1CCCCC1)c1ccc(Cl)cc1 (configuration not stated) | 3.73 | 
46 | COc1cccc(Nc2nnc(SCC(=O)N3CC(C)OC(C)C3)s2)c1 (configuration not stated) | 1.98 | 
47 | CC1(C(=O)NCc2ccccc2)CSCC(=O)N1CCCN1CCOCC1 (configuration not stated) | 6.34 | 
48 | CN(C)CCn1c(=S)[nH]c2ccc(Cl)cc2c1=O | -5.51 | 
49 | Cc1ccc(S(=O)(=O)NN=C2CC(C)(C)CC(=O)C2(C)C)cc1 | -5.23 | 
50 | COc1ccc(OC)c(NC(=O)C2(C)CCN2C(=O)Cc2ccccc2)c1 (configuration not stated) | -5.3 | 
51 | COc1cc(C(=S)N2CCOCC2)cc(OC)c1OC(=O)c1ccc([N+](=O)[O-])cc1[N+](=O)[O-] | -24.3 | 
52 | COc1cccc(CN(C)C(=O)CC[C@H]2O[C@@H](n3cnc4c(NC(=O)c5ccccc5)ncnc43)[C@H](O)[C@@H]2O)c1 | -1.63 | 

Row | SMILES | max response, negative = inhibition [%] | Potency
53 | Cc1ccoc1C(=O)Nc1cccc(Oc2ccccc2)c1 |  | 29.9 µM (active)
54 | NC(c1csc(NC(=O)Nc2ccccc2Oc2ccccc2)n1)c1ccccc1Cl (configuration not stated) | 0.513 | 
55 | Cc1cc(C(F)(F)F)nc(SCC(=O)Nc2nccs2)n1 | -4.23 | 
56 | CC1(C(=O)NS(=O)(=O)c2cccc(F)c2)CCN1C(=O)c1cccc2ccccc12 (configuration not stated) | -0.565 | 
57 | Cc1ccc(C)c(S(=O)(=O)N2CC(=O)Nc3ccccc32)c1 |  | 23.8 µM (active)
58 | CC(=O)N1Cc2cc(C(=O)NCc3cccc(F)c3)nc(-c3cccc(C4=CCCC4)c3)c2[C@H]1CCO | -3.4 | 
59 | CCCCOCCCNC(=O)C[C@@H]1C[C@@]2(C(=O)OC)CCCCC=C2N(CCC2=CCCCC2)C1=O | 1.64 | 
60 | O=C1C(Cl)=C(Oc2ccccc2)C(=O)c2ccccc21 |  | 1.68 µM (active)
61 | CCN1/C(=C/C(=S)Nc2ccccc2)Sc2ccccc21 |  | 21.2 µM (active)
62 | CC(C)(C)NC(=O)C(CCc1ccccc1)n1c(=O)c(-c2ccccc2)nc2ccccc21 (configuration not stated) | -22.7 | 
63 | Cc1noc(C)c1C(=O)N1CCC1(C)C(=O)NS(=O)(=O)c1ccc(C#N)cc1 (configuration not stated) | -3.77 | 
64 | COc1ccc(Sc2ccc(NC(=O)c3cccc(Cl)c3)cc2C#N)cc1 | 2.16 | 
65 | Cc1cc(C)cc(NC(=O)C2CCCN2S(=O)(=O)c2cccc3cccnc23)c1 (configuration not stated) | -10.9 | 
66 | O=C(CCC1CCCN(C(=O)Cc2ccc(F)cc2)C1)N1CCN(c2ccccn2)CC1 (configuration not stated) | 2.42 | 
67 | O=C(Cc1ccc(-c2ccccc2)cc1)NC(c1ccccc1)c1ccccc1 |  | 21.2 µM (active)
68 | CCOc1ccc(C2C(C#N)=C(N)N(N(C)C)C3=C2C(=O)CCC3)cc1 (configuration not stated) | -4.98 | 
69 | CCc1cc(C(=O)N(CC)CC(=O)Nc2c(F)cccc2F)sc1C | -2.84 | 
70 | COc1ccc(/C=C2/C(=O)N(c3ccccc3)N=C2C)c(OC)c1 |  | 18.9 µM (active)
71 | Cc1csc(=O)n1CCC(=O)OCC(=O)Nc1ccc(N2CCOCC2)cc1 | 1 | 
72 | CCn1cc(C(=O)N2CCN(C3CCCCC3)CC2)c2cc(OC)c(OC)cc2c1=O |  | 10.6 µM (active)
73 | O=[N+]([O-])c1cccc(/C([O-])=C(/C(=S)Nc2ccccc2F)[n+]2ccccc2)c1 | -15 | 
74 | CN(Cc1ccccc1F)C(=O)C(Cc1ccccc1)NC(=O)c1ccccc1 (configuration not stated) | -7.43 | 
75 | COc1ccc(CNC(=O)C2CCN(S(=O)(=O)c3ccc(SC)cc3)CC2)cc1 | -7.7 | 
76 | Cc1noc(NS(=O)(=O)c2ccc(NC(=O)c3oc4ccc(F)cc4c3C)cc2)c1C | -10.8 | 
77 | Cc1cc(C)n(-c2ccc(NC(=O)C3CCCCN3C(=O)c3cccs3)cc2)n1 (configuration not stated) | -7.4 | 
78 | CC(C)c1ccc(OCC(O)Cn2cnc3ccccc32)cc1 (configuration not stated) | -4.3 | 

Row | SMILES | max response, negative = inhibition [%] | Potency
79 | COc1cc(OC)c(C(=S)N2CCCC2)cc1OC |  | 11.9 µM (active)
80 | CCc1ccccc1NC(=O)CN(C)S(=O)(=O)c1ccc2c(c1)c(=O)n(C)c(=O)n2C | -2.91 | 
81 | O=C(Nc1ccccc1-c1nnn(CC(=O)N2CCN(c3ccccc3)CC2)n1)c1cccs1 | -6.64 | 
82 | CN1OC[C@@H]2CN(C(=O)c3cccc4ccccc34)[C@H](c3ccc(N4CCCCC4)cc3)C[C@@H]21 | -3.91 | 
83 | Cc1onc(-c2ccccc2)c1-c1nnc(COC(=O)c2ccc(N(C)C)cc2)o1 | 5.92 | 
84 | COC(=O)CNC(=O)c1ccccc1[N+](=O)[O-] | -2.66 | 
85 | CC(C)C[C@H]1CN([C@@H](Cc2ccccc2)CN2CCC[C@@H]2CN2C(=O)C(=O)NC[C@@H]2Cc2ccc(O)cc2)C(=O)C(=O)N1CCc1ccccc1 | 0.344 | 
86 | CC1CC(C)CN(C(=O)C2CC(=O)N(c3ccc(F)cc3)C2)C1 (configuration not stated) | -7.49 | 
87 | CCn1c(=S)sc2c(=O)n(CC(=O)Nc3cccc(Br)c3)c(C)nc21 | 5.75 | 
88 | COc1ccc(CC(=O)NCC(=O)N/N=C/c2cc(Br)ccc2OC)cc1 | 0.444 | 
89 | CC(O)c1nc2ccccc2n1Cc1ccc([N+](=O)[O-])cc1 (configuration not stated) | -2.98 | 
90 | CN1C(=O)c2cccc3c(N)ccc(c23)C1=O |  | 3.36 µM (active)
91 | CC1(C(=O)NS(=O)(=O)c2ccc(C#N)cc2)CCN1C(=O)CC1CCCC1 (configuration not stated) | 1.71 | 
92 | CCNC(=O)c1cnn(-c2ccccc2)c1-c1ccccc1 | -11.7 | 
93 | O=C(NCCN1CCOCC1)C1CCN(S(=O)(=O)c2ccccc2)CC1 | 1.1 | 
94 | CCNC(=O)C1(C)CCCN(C(=O)c2c(C)noc2C)C1 (configuration not stated) | -0.543 | 
95 | Cc1nn(-c2ccc(F)cc2)c(Cl)c1/C=C(/CCC(=O)O)c1nc2ccccc2s1 |  | 59.7 µM (active)
96 | COc1ccc(NC(=O)CSc2nnnn2-c2cccc(OC)c2)cc1 | 5.21 | 
97 | CC(=O)Nc1ccc(C=CC(=O)c2ccc([N+](=O)[O-])cc2)cc1 | -8.08 | 
98 | CCN1CCN(C2CCCCC2NS(=O)(=O)c2ccc(Cl)cc2)CC1 (configuration not stated) |  | 26.7 µM (active)
99 | CC1(C(=O)O)CCCN(C(=O)/C=C/c2ccccc2)C1 (configuration not stated) | -5.95 | 
100 | Cc1ccccc1S(=O)(=O)Cc1ccc(C(=O)NCCN2CCCCC2C)o1 (configuration not stated) | 1.66 | 
101 | CCCCN1CC(C)(C)[C@H](CC(=O)Nc2ccc(Br)cc2)C1=O | 2.01 | 
102 | CCOC1=C2[C@@H](CN(S(=O)(=O)c3ccc(C)cc3)[C@H]2c2ccccc2F)[C@H]2C(=O)N(Cc3ccccc3)C(=O)[C@H]2C1 | -14.5 | 
